Experimental data published in paper PMC5540273 (PLoS ONE, 2017).

Legend:
Details in all cases: concentration: 1 μM, replicates: in singlicate; n = 1
[1] = system: AAK1
[2] = system: ABL1-nonphosphorylated
[3] = system: ABL1-phosphorylated
[4] = system: ABL2
[5] = system: ACVR1B
[6] = system: ACVR1
[7] = system: ACVR2A
[8] = system: ACVR2B
[9] = system: ACVRL1
[10] = system: T1, ADCK3
T1 construct: gene CABC1

[11] = system: ADCK4
[12] = system: AKT1
[13] = system: AKT2
[14] = system: AKT3
[15] = system: ALK
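Note: KINOMEscan kinase panel screen.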

Row | SMILES | %Inh [1] | %Inh [2] | %Inh [3] | %Inh [4] | %Inh [5] | %Inh [6] | %Inh [7] | %Inh [8] | %Inh [9] | %Inh [10] | %Inh [11] | %Inh [12] | %Inh [13] | %Inh [14] | %Inh [15]
1 | Cc1nccc(-c2c(-c3ccc(F)cc3)ncn2CCCN2CCOCC2)n1.Cl [SB-282975] | 0% | 26% | 0% | 22% | 36% | 5% | 53% | 7% | 19% | 37% | 0% | 28% | 0% | 0% | 9%
2 | COc1cc2ncnc(Nc3cccc(Br)c3)c2cc1OC.Cl [GI230329] | 13% |  |  | 18% | 0% | 0% | 0% | 0% | 0% | 19% | 52% | 0% | 0% | 16% | 0%
3 | CN1c2ccc(-c3ccc(C(N)=O)cc3)cc2-c2[nH]ncc2S1(=O)=O | 39% | 36% | 9% | 0% | 3% | 0% | 8% | 16% | 16% | 0% | 3% | 3% | 0% | 0% | 30%
4 | O=C(Nc1n[nH]c2nc(-c3ccco3)c(Br)cc12)C1CCN(Cc2ccccc2)C1.O=C(O)[C@H](O)[C@@H](O)C(=O)O (stereo not shown) [SB-742034] | 29% | 33% | 23% | 4% | 20% | 0% | 21% | 0% | 28% | 7% | 0% | 0% | 3% | 3% | 5%
5 | CC[C@@H]1CO[C@H](C(=O)Nc2ccccc2)CN1c1cc(-c2ccc3c(N)n[nH]c3c2)nc(NC)n1 [GSK2376236] | 19% | 0% | 0% | 0% | 0% | 0% | 0% | 0% | 0% | 27% | 12% | 0% | 15% | 0% | 0%
6 | CC(C)c1cc(-c2ccc3c(N)n[nH]c3c2)nc(N)n1 [GSK2250882] | 53% | 0% | 0% | 13% | 0% | 0% | 0% | 0% | 0% | 13% | 37% | 0% | 17% | 0% | 0%
7 | Cl.Cl.Cl.N#Cc1ccc(CCNc2nccc(-c3cccc(CN4CCNCC4)c3)n2)cc1 [GSK2137462] | 14% | 10% | 0% | 9% | 0% | 11% | 0% | 0% | 0% | 23% | 22% | 0% | 5% | 5% | 15%
8 | Cn1cnc2c(N)ncnc21 [SKF-97623] | 0% | 21% | 0% | 2% | 0% | 0% | 0% | 0% | 0% | 0% | 17% | 0% | 0% | 0% | 28%
9 | O=c1cc(N2CCOCC2)nc2n(Cc3cccc(Cl)c3Cl)c3ccccc3n12 [GSK2299009] | 31% | 0% | 0% | 16% | 0% | 0% | 0% | 0% | 6% | 13% | 36% | 0% | 21% | 0% | 25%
10 | Cc1ccc(-c2nc(Nc3ccncc3)c3ccccc3n2)s1 [GSK189015] | 12% | 0% | 0% | 21% | 0% | 34% | 17% | 11% | 29% | 21% | 4% | 55% | 19% | 3% | 26%
11 | Cc1c(Cn2c(C)c(C)n3c(=O)cc(N4CCOCC4)nc23)cccc1C(F)(F)F [GSK2328680] | 0% | 0% | 0% | 11% | 20% | 0% | 0% | 0% | 0% | 2% | 14% | 0% | 0% | 0% | 3%
12 | CC(C)c1ccc(O)cc1Nc1ccnc2ccc(C(F)(F)F)cc12 [GW482059] | 0% | 0% | 0% | 3% | 0% | 0% | 43% | 0% | 19% | 0% | 2% | 0% | 0% | 0% | 15%
13 | CCCCc1nn2ncccc2c1-c1ccnc(NC2CC2)n1 [GW684374] | 14% | 0% | 0% | 0% | 0% | 2% | 0% | 0% | 0% | 61% | 38% | 0% | 0% | 0% | 17%
14 | Cc1ccccc1Cn1ccn2c(=O)cc(N3CCOCC3)nc12 [GSK2269905] | 24% | 0% | 0% | 11% | 0% | 25% | 0% | 0% | 0% | 16% | 17% | 0% | 16% | 0% | 28%
15 | NS(=O)(=O)c1cccc(N/C=C2\C(=O)Nc3ccc(S(=O)(=O)Cc4c(Cl)cccc4Cl)cc32)c1 [GSK398099] | 31% | 0% | 0% | 14% | 0% | 0% | 0% | 0% | 0% | 1% | 18% | 0% | 25% | 0% | 8%
16 | Cn1cncc1-c1cc2c(Nc3ccc(OCc4ccccc4)cc3)ncnc2cn1 [GW281179] | 20% | 0% | 0% | 12% | 0% | 5% | 0% | 18% | 0% | 7% | 24% | 0% | 5% | 0% | 23%
17 | CCn1c(-c2ccccc2)nc2cnccc21 [SB-733416] | 0% | 0% | 13% | 5% | 0% | 23% | 20% | 15% | 10% | 8% | 0% | 0% | 14% | 0% | 36%
18 | COC(=O)c1cccc(NC(=O)NC2CCN(c3ccnc(Nc4ccc(OC)cc4)n3)C2)c1 (stereo not shown) [GSK1379746] | 18% | 0% | 0% | 13% | 0% | 41% | 0% | 0% | 0% | 18% | 52% | 0% | 11% | 0% | 20%
19 | COc1ccc(Nc2nccc(N3CCC(NC(=O)C(C)c4ccc(Cl)cc4)CC3)n2)cc1 (stereo not shown) [GSK1379812] | 23% | 4% | 0% | 28% | 0% | 8% | 0% | 0% | 0% | 25% | 18% | 0% | 0% | 3% | 18%
20 | COc1ccc(-c2coc3ccc(-c4nnc(C)o4)cc23)cc1 | 0% | 32% | 7% | 0% | 12% | 0% | 5% | 0% | 27% | 9% | 0% | 8% | 0% | 2% | 0%
21 | O=C(Nc1n[nH]c2nc(-c3cccs3)c(Br)cc12)C1CCCC1 [SB-743341] | 0% | 48% | 19% | 5% | 17% | 0% | 0% | 7% | 9% | 7% | 0% | 0% | 40% | 0% | 1%
22 | COc1ccc(CSc2nnc(-c3ccc4c(c3)CCO4)o2)cc1 | 8% | 28% | 0% | 8% | 0% | 0% | 0% | 0% | 0% | 0% | 0% | 0% | 0% | 0% | 0%
